Rows were chosen to be rich in hits. Some 20% of all compounds tested hit in one or more screens of this group.
Pf growth 96h – P. falciparum growth inhibition at 96 hours | P. falciparum luciferase reporter growth, 96 h | Potency, µM (top dose mostly 28.7 µM), without a hit: at the highest dose activity change, negative = inhibition, hits mostly inhibitors | 6.9% of 320,000 active | AID 504834; further: potency means the concentration at half of the fitted maximal effect; on the % scale 0 is the no-effect control and ±100 the full control effect
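Compounds incubated with erythrocytes infected by luciferase-expressing P. falciparum (2% hematocrit, 0.05% parasitemia final) for 96 hours, 37 C in 5% CO2. Growth inhibition scored as decreased luciferase luminescence.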
Cycloheximide cs – affects cycloheximide protein synthesis inhibition readout, counter-screen; AID 2314; cell reporter, cycloheximide protein synthesis inhibition counterscreen; 12% of 300,000 active; max response, %; in the data active means max response mostly above about 13%, no sharp cut-off; inactive means mostly below about 14%; further: read at 38.3 µM for the half of the compounds with a filed dose; 0% is about no effect
HCMV antiviral – human cytomegalovirus inhibition | AID 1259415 | activity change, negative = inhibition, % at 57.5 µM | 4.5% of 410,000 active | HFF cells, HCMV-luciferase reporter, 72 h; hits give low values; in the data active means activity change below about -60%; inconclusive means no clear call, values can overlap the other calls; inactive means above about -39%; further: on the % scale 0 is the no-effect control and ±100 the full control effect
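Two-dose cell screen: HFF monolayers treated with compounds and infected with luciferase-expressing HCMV at 1 PFU/cell, 72 h at 37C, then lysed for luciferase measurement.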
Pf growth 48h – P. falciparum growth inhibition at 48 hours (one generation) | P. falciparum luciferase growth in erythrocytes, 48 h | Potency, µM (doses to about 28.7 µM), without a hit: at the highest dose activity change, negative = inhibition, hits mostly inhibitors | 5.9% of 310,000 active; further: potency means the concentration at half of the fitted maximal effect; on the % scale 0 is the no-effect control and ±100 the full control effect
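First compound was added to culture medium, then infected red cells at 0.1% parasitemia and 2% hematocrit (final). After incubation at 37 C under 5% CO2, luciferase detection reagent was dispensed and light output recorded.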
Shiga inhibitor – blocks Shiga toxin action in Vero cells | Vero cells, Shiga toxin protein synthesis inhibition reporter | 9.2% of 290,000 active | inhibition, % at 38.7 µM; in the data active means inhibition mostly above about 28%, no sharp cut-off; inactive means mostly below about 43%; further: 0% is about no effect
* marks the source's active call; other numbers are inactive results; i = inactive; ? = inconclusive; . = no result shown; ! = not confirmed by another sample. Unless noted, the call rests on the fitted dose curve; in most records, active means well fitted inhibition curve with a large enough effect; inconclusive means small, poorly fitted or top-dose-only effect, or another doubt; inactive means no such curve, though single readings can be large or run the other way.

SMILES	Pf growth 96h	Cycloheximide cs	HCMV antiviral	Pf growth 48h	Shiga inhibitor
CC(=O)N1CCOc2ccc(S(=O)(=O)NCCc3cccc(C)c3)cc21	10µM*	16	-13	21%	17
CCOC(=O)c1cnc(-c2ccccc2)nc1N(C)C	.	48*	241	165%	120*
O=c1oc2ccccc2cc1-c1nc(-c2cccs2)no1	.	.	16	.	.
O=C(NCc1ccncc1)Nc1ccc(F)cc1	.	7	-13	17%	-4
CCOC(=O)CNC(=O)C1(/C=C/c2ccccc2)CC(=O)N1c1ccc(OC)cc1 (stereo not given)	?	-4	?	10µM*	-7
COc1cc(/C=N/NC(=S)N/N=C/c2cc(OC)c(OC)c(OC)c2)cc(OC)c1OC	5%	38*	57	27%	87*
CCCCN1C(=O)/C(=C2\SC(N3CCOCC3)=NC2=O)c2ccccc21	67%	28*	-36	12%	99*
Cc1cc(C)c(S(=O)(=O)NCc2nc3nc(C)cc(C)n3n2)c(C)c1	12µM*	-3	5	-7%	-5
COc1ccc(C(=O)N/C(=C\c2cn(S(=O)(=O)N(C)C)c3ccccc23)C(=O)NCCCn2ccnc2)cc1	24%	-7	?	12µM*	-9
Cc1cccc(CNC(=O)C2CCC(=O)N(Cc3ccccc3F)C2)n1 (stereo not given)	?	-1	-38	-2%	-8
Cc1nc2cc3nc(C)sc3cc2s1	122%	36*	41	151%	109*
Cc1ccc(C(=O)N(C)CC(=O)Nc2ccc(Cl)c(C(F)(F)F)c2)cc1S(=O)(=O)N1CCCCC1	?	.	-34	9.3µM*	.
Cc1sc2nc(-c3cccnc3)nc(Cl)c2c1-c1ccccc1	?	11	3	8.3µM*	7
C=CCSc1nnc(-c2nnc(SCC=C)n2CC)n1CC	12µM*	1	-32	10µM*	-15
CCC(Oc1ccccc1)C(=O)O/N=C(\N)c1ccc(OC)c(OC)c1 (stereo not given)	?	0	-17	4%	-3
CC(C)[C@H](NC(=O)N1CCn2c1nc1ccccc12)C(=O)N[C@@H](Cc1ccccc1)C(=O)O	-11%	-1	-11	-24%	1
Cc1cccc(N2CCN(C(=O)C3CCN(C(=O)c4cc5sccc5n4C)CC3)CC2C)c1 (stereo not given)	.	.	-84*	.	.
COc1ccccc1C(=O)Nc1ccc2nc(SCC(=O)N(C)c3ccccc3)sc2c1	.	.	-65*	.	.
COc1ccc(NC(=S)Nc2cccc(Cl)c2Cl)cc1OC	0%	-2	1	-6%	2
N/C(=N\OC(=O)c1ccc(F)cc1)c1cccc([N+](=O)[O-])c1	-13%	31*	90	25%	57*
O=C(CSc1nc2ccccc2[nH]1)N1c2ccccc2Sc2ccccc21	89%	11	?	?	-6
CCc1ccc(NC(=O)C2CCN(S(=O)(=O)c3cccs3)CC2)cc1	220%	6	-65*	?	21
CN1CCN(c2ccc(S(=O)(=O)N3CCCCC3)cc2NC(=O)CSC(C)(C)C)CC1	.	.	16	.	.
C=C(CC)C(=O)c1ccc(OCC(=O)O)c(Cl)c1Cl	15µM*	-3	?	?	-7
Cc1cc(F)ccc1-n1nnc(C(N)=O)c1C	.	.	8	.	.
SMILES	Pf growth 96h	Cycloheximide cs	HCMV antiviral	Pf growth 48h	Shiga inhibitor
C=C(C)CNC(=O)c1ccc2nc(Cc3ccc(OC)cc3)oc2c1	-5%	39*	103	11%	39*
Cc1cc(C)n(-c2cc(Cl)ccc2[N+](=O)[O-])n1	17%	9	-29	32%	4
CCN(CC)CCOc1ccc2nc(N(C)C)sc2c1	4%	27*	22	12%	32
Fc1ccc(-n2c(-c3ccc4c(c3)OCO4)n[nH]c2=S)cc1Cl	46%	11*	-1	92%	13
CCN(CC)c1ccc(/C=N/NC(=S)NCc2ccc(OC)cc2)cc1	?	1	16	?	-14
CCOc1cc2[nH]c(=O)n(CCCCC(=O)N3CCCCCC3)c(=O)c2cc1OCC	10%	1	-104*	5.2µM*	7
O=C1CCCC2=C1C1c3ccccc3C(=O)N1c1ccc(C(=O)c3ccccc3)cc1N2 (stereo not given)	89%	-3	-76*	2.3µM*	3
COc1cccc(-c2nc3nc(C)cc(C)n3c2NCc2ccccc2)c1	.	.	17	.	.
O=C(CSc1ccccc1)NCC1(N2CCOCC2)CCCCC1	2%	.	-77*	-2%	.
COc1ccc(C)cc1N1CC(C(=O)Nc2cccc(C(=O)NC3CC3)c2)CC1=O (stereo not given)	.	.	-8	.	.
Cc1ccc(C2CCN(C(=O)Nc3ccc(Cl)c(Cl)c3)C2)cc1 (stereo not given)	.	.	3	.	.
CCN(CC)S(=O)(=O)c1ccc2oc(C(=O)NCCN3CCOCC3)c(C)c2c1	0%	-1	-23	-21%	-6
COc1ccc2nc3cc(Cl)ccc3c(Nc3ccc(O)c(CN4CCN(C)CC4)c3)c2c1	.	.	17	.	.
COc1ccc(OC)c(-c2nnc3n2N=C(c2ccccc2OC)CS3)c1	.	16	.	.	-14
CCc1cc(=O)[nH]c(SCC(=O)NCc2ccc3c(c2)OCO3)n1	5%	.	-12	1%	.
CC(C)Cn1c(SCc2nc3ccccc3c(=O)[nH]2)nc2ccccc2c1=O	71%	9	-4	7.4µM*	-12
Cc1ccc(C(=O)NC2CCN(Cc3ccccc3)CC2)cc1S(=O)(=O)N1CCOCC1	?	.	?	-16%	.
O=C1N/C(=N/N=C/c2ccccc2O)SC1Cc1ccc(F)cc1 (stereo not given)	?	-2	-66*	?	21
O=[N+]([O-])c1nn(-c2ccc3c(c2)OCCO3)n(O)c1=NC1CCCCC1	?	28*	10	.	101
Cc1cccc(N(CC(=O)NC2CCCCC2)C(=O)CCCC(=O)Nc2ccccn2)c1C	0%	1	-16	-25%	1
COc1ccccc1N1CCN(C(CNC(=O)c2ccc3c(c2)OCO3)c2cccnc2)CC1 (stereo not given)	150%	15*	-15	?	26
Cc1ccc(C(NC(=O)N2CCCC2)C(Cl)Cl)cc1F (stereo not given)	?	8	-19	?	31
Cc1c(Cl)cccc1NC(=O)Cn1c(=O)cc(C)c2c(C)nn(-c3cccc(F)c3)c21	.	.	-6	.	.
CC(=O)c1ccc(NS(=O)(=O)c2ccc3[nH]c4c(c3c2)CCCC4)cc1	.	.	2	.	.
CC1CCCN(CCCNC(=O)c2cc3c(Cl)nc4ccccc4c3s2)C1 (stereo not given)	?	9	-91*!	?	1
SMILES	Pf growth 96h	Cycloheximide cs	HCMV antiviral	Pf growth 48h	Shiga inhibitor
CC(C)COC(=S)Nc1ccccc1	-26%	32*	-7	.	17
CC(=O)N1CCOc2ccc(S(=O)(=O)NCCc3ccccc3)cc21	?	12	8	10%	-1
CCCn1c2ccccc2c2nnc(SCc3[nH]c(=O)[nH]c3C(=O)CCCCC(=O)OCC)nc21	10µM*	-3	?	?	-5
CCOc1ccc(-c2[nH]ncc2Oc2cccc(OC)c2)c(O)c1	?	3	20	?	-11
Cc1noc(C)c1S(=O)(=O)N1CCC(Cc2ccccc2)CC1	1%	-3	?	-8%	-2
O=C(NN=C1CCCCCC1)c1ccc(Cl)s1	-21%	10	?	40%	12
CSc1nc(Cl)cc(Nc2ccccc2N)n1	3%	19	?	39%	5
Cc1ccc(CNc2ncnc3onc(C)c23)cc1	.	.	-37	.	.

High-throughput results as filed in PubChem.
